Bioassay records from PubChem BioAssay.
CCHFV vOTU inh: CCHFV vOTU protease inhibition; Pep-AMC fluorescence; inhibition, % at 11.5 µM; 370,000 tested, 0.55% active; AID 651958; in the data active means inhibition above about 30%
BH1578 lux ind: quorum light induction in luxS cqsA deficient V. cholerae; V. cholerae BH1578 lux reporter, luminescence, 6 h; activation, % at 18.7 µM; AID 588436; 350,000 tested, 0.16% active; in the data active means activation mostly above about 9.7%, no sharp cut-off
GDH-TPI counter-1: inhibits GDH-TPI coupling enzymes, artifact for Mtb FBA screen; GDH-TPI coupled enzyme counterscreen, NADH absorbance; inhibition, % at 4.8 µM; 360,000 tested, 1.2% active; AID 588335; in the data active means inhibition above about 30%
Mtb FBA inh: inhibitors of M. tuberculosis fructose-bisphosphate aldolase | AID 588726 | purified M. tuberculosis FBA, fluorescence read-out | 360,000 tested, 2.3% active | inhibition, % at 1 µM
Target sequence (P9WQA3 whole entry, looked up): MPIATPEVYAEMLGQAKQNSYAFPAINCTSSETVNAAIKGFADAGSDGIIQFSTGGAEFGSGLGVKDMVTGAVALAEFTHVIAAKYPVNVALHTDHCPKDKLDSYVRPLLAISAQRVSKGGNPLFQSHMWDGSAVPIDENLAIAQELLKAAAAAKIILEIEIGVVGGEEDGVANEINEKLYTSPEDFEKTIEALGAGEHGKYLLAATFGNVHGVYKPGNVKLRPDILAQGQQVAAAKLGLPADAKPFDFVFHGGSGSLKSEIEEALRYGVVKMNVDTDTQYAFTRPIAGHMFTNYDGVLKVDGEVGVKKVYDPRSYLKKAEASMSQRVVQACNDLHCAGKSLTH
Mtb FBA inh conf: confirmation of M. tuberculosis fructose-bisphosphate aldolase inhibitors. purified M. tuberculosis FBA, fluorescence read-out. 5,600 tested, 78% active. shares compounds with Mtb FBA inh. inhibition, % at 1 µM. AID 651616
GDH-TPI counter-2: inhibits GDH-TPI coupling enzymes, flagging Mtb FBA hits. shares compounds with Mtb FBA inh. GDH-TPI coupled enzyme counterscreen, fluorescence. inhibition, % at 1 µM. 5,600 tested, 81% active; in the data active means inhibition above about 10%
GDH-TPI DR: GDH-TPI dose response counter-screen for Mtb FBA; shares compounds with Mtb FBA inh; GDH-TPI coupled enzyme assay, fluorescence, artifact counterscreen; IC50, µM; 170 tested, 79% active; AID 652145; call rule not given here
Of the large screens only hits and unclear results are named; the others gave an inactive call (follow-up assays come after a bar, where shown). This is a sample that favours compounds with a hit; in the whole collection about 3.9% have one here. Unless noted, no stated cut-off is given here; in the data, active means inhibition above about 27%; inactive means the rest.

COc1cc(/C=C2\SC(=S)N(CC(=O)O)C2=O)ccc1OC(=O)c1ccco1	none
CN1C(=O)c2ccccc2N(C)C1c1ccccc1Cl (stereo not given)	Mtb FBA inh 64 | Mtb FBA inh conf 57 | GDH-TPI counter-2 38
COc1ccc(-c2nc(C(=O)NCCCN3CCOCC3)cc3c2[nH]c2ccccc23)cc1OC	Mtb FBA inh 50.0 | Mtb FBA inh conf 61.3 | GDH-TPI counter-2 46.3
O=C(Nc1ccc(OCc2ccccc2)cc1)Nc1ccccc1C(=O)NCCCN1CCOCC1	none
Cc1ccc(-n2nc3c(c2NC(=O)C2CCCC2)CS(=O)(=O)C3)cc1	none
CN(CC(=O)Nc1ccc(Cl)c(C(F)(F)F)c1)C(=O)Cn1cc([N+](=O)[O-])ccc1=O	none
Cn1c(SCC(=O)c2ccc(F)cc2)nc2cccnc21	none
Cc1ccc(-c2cc(C(=O)NCCCN3CCOCC3)c3ccccc3n2)cc1C	Mtb FBA inh 66.3 | Mtb FBA inh conf 70.2 | GDH-TPI counter-2 70.1
CCC(=O)NC(c1ccco1)c1cc(Cl)c2ccccc2c1O (stereo not given)	Mtb FBA inh 30.4 | Mtb FBA inh conf 79.0 | GDH-TPI counter-2 56.5
CC1CCCCN1CCNC(=O)c1cnn2ccccc12 (stereo not given)	Mtb FBA inh 40 | Mtb FBA inh conf inactive | GDH-TPI counter-2 14
CCOC(=O)CNC(=O)Nc1nnc(-c2ccc(OCC)cc2)o1	Mtb FBA inh 63 | Mtb FBA inh conf inactive | GDH-TPI counter-2 inactive
O=C(C1CCCCC1)N1C[C@@H](n2cc(-c3ccc(F)cc3)nn2)[C@H](O)C[C@@H]1c1ccccc1	none
CC(C)CCOc1cccc(OCC(=O)NC2CCS(=O)(=O)C2)c1 (stereo not given)	none
CCCOC(=O)COc1cc(C)cc2oc(=O)c3c(c12)CCC3	none
O=C(COc1ccccc1)Nc1cccc(-c2nc3cc4ccccc4cc3[nH]2)c1	Mtb FBA inh 72 | Mtb FBA inh conf 101 | GDH-TPI counter-2 79
Cc1cc(=O)oc2cc(NC(=O)C(C)Oc3ccc(F)cc3)ccc12 (stereo not given)	Mtb FBA inh 32.9 | Mtb FBA inh conf 177.2 | GDH-TPI counter-2 143.7
c1ccc2sc(Nc3nc4cc5c(cc4s3)OCO5)nc2c1	Mtb FBA inh 29.3 | Mtb FBA inh conf inactive | GDH-TPI counter-2 inactive
O=C(O)c1cc(S(=O)(=O)Nc2ccccc2C(=O)O)ccc1O	Mtb FBA inh 29 | Mtb FBA inh conf inactive | GDH-TPI counter-2 inactive | GDH-TPI DR inactive
O=C(N/N=C/c1ccc(N2CCOCC2)cc1)c1ccccc1NS(=O)(=O)c1cccs1	GDH-TPI counter-1 37.9, Mtb FBA inh 44.5 | Mtb FBA inh conf active | GDH-TPI counter-2 active
COC(=O)c1sc(-c2ccc(C(C)(C)C)cc2)cc1NC(=O)c1ccccc1C(=O)O	none
COc1ccccc1[C@H]1C(c2ccc(F)cc2)=NN(c2ccccc2)[C@@H]1CO	Mtb FBA inh 44 | Mtb FBA inh conf active | GDH-TPI counter-2 active
Fc1ccc2nc(Nc3nc4cc5c(cc4s3)OCCO5)sc2c1	Mtb FBA inh 59.0 | Mtb FBA inh conf 74.5 | GDH-TPI counter-2 63.4
CN1CCc2c1nc1ccccc1c2N (tested in a mixture with another compound)	Mtb FBA inh 28.9 | Mtb FBA inh conf 95.7 | GDH-TPI counter-2 82.7
O=C(COC(=O)CSCC(=O)N1CCCCC1)NCc1ccc(F)cc1	none
COc1cc(/C=N/NC(=O)C2COc3ccccc3O2)ccc1O (stereo not given)	none
COc1ccc(CCNC(=O)c2cc3c(=O)n4ccccc4nc3n(Cc3ccco3)c2=N)cc1OC	none
Cc1ccc(C(=O)NNc2c3ccccc3nc3ccccc23)cc1	Mtb FBA inh 36 | Mtb FBA inh conf 97 | GDH-TPI counter-2 103
